Measurements reported in PubChem BioAssay AID1986 (Sanford-Burnham Center for Chemical Genomics, 2009).
Where “and” joins values, the source holds several entries; their conditions need not be identical. Equal entries are not always repeated. Among all 290,000 compounds or so, about 890 (0.31%) were called active. Cut-off read from the data, not from the text of the source: active = inhibition mostly above about 52% (no sharp cut-off); inactive = mostly below about 76%. What follows is part of a selection rich in actives, with near analogues and random picks from the rest.

Experiment: cell-free HIV fusion peptide-binding blockers – biochemical, uHTS, fluorescence dequenching, primary screen (AID 1986)
Conditions: 30 min, stronger effect = higher value
[1] = measured here: repeat confirmation average inhibition, at 18.6 µM

Row | Compound | inhibition (at 20 µM) | inhibition [1]
1 | CN(C)/C=c1\sc2c(C#N)cc(C(=O)c3ccc(Br)cc3)n2c1=O | 3.8% (inactive) | –
2 | Cc1ccc(/C=[N+](/C)[O-])cc1 | -1.3% (inactive) | –
3 | N#CCCN(/N=C/c1cccnc1)C1=NS(=O)(=O)c2ccccc21 | -1.4% (inactive) | –
4 | CCOC(=O)c1nc2sc3c(c2c(=O)[nH]1)CCCC3 | 0.4% (inactive) and 2.4% (inactive) | –
5 | N=C1/C(=C\c2coc3ccc(O)cc3c2=O)C(=O)N=C2SC=CN12 | 150% (inactive) | –
6 | Cc1ccc(NC(=O)COC(=O)Cn2cnc3c2c(=O)n(C)c(=O)n3C)c(Cl)c1 | 1.4% (inactive) | –
7 | O=C1NC(=Nc2ccccc2Cl)S/C1=C\c1cc([N+](=O)[O-])ccc1O | 89.1% (active) | 124%
8 | CCCn1cnc2scc(-c3ccc(C)cc3)c2c1=O | -1.9% (inactive) | –
9 | CCC1C/C(=C/c2ccco2)C(=O)/C(=C/c2ccco2)C1 (stereo unspecified) | 68.9% (inactive) | 0.1%
10 | COc1ccc(C(=O)N/N=C/c2sc3ccccc3c2O)cc1 | 34.9% (inactive) | –
11 | COc1ccc(CNc2cc(C)nc3ccc(OC)cc23)cc1 | -0.2% (inactive) | –
12 | Cc1ccc(NC(=O)CN2C(=O)S/C(=C\c3ccc(-c4cccc(C(=O)O)c4C)o3)C2=O)cc1C | 68.7% (inactive) | 6.8%
13 | CCOc1ccc(C(=O)Nc2ncccc2Cl)cc1 | 1.2% (inactive) | –
14 | Cc1ccc(NC(=O)c2ccc(NCCc3ccccc3)c([N+](=O)[O-])c2)cc1F | 2.5% (inactive) | –
15 | Oc1sc(C=Nc2ccccc2)c2ccccc12 | 24.4% (inactive) | –
16 | COc1ccc(-c2csc(NC(=O)c3ccccc3NS(=O)(=O)c3ccc(F)c(F)c3)n2)cc1 | 65% (active) | –
17 | CC(C)/C=C1\CC/C(=C\c2ccc(N(C)C)cc2)C1=O | 37.1% (inactive) | –
18 | O=C(NCCCn1ccnc1)C(=O)Nc1ccccc1 | 0.2% (inactive) | –
19 | CCOc1ccc(C(=O)Nc2ccc3c(c2)C(=O)NC3=O)cc1 | 2.2% (inactive) | –
20 | O=C(Cc1ccc(Cl)cc1)Nc1cc(S(=O)(=O)N2CCOCC2)ccc1N1CCCC1 | 1.2% (inactive) | –
21 | Cc1cc(O)c(CN(C)C)c2c1C(=O)/C(=C/c1ccco1)O2 | 29.7% (inactive) | –
22 | Cc1cccc(C(=O)N/C(=C/c2ccco2)C(=O)N2CCCCCC2)c1 | 0% (inactive) | –
23 | Cc1c(C(=O)O)c(=O)n(-c2ccccc2)n1-c1ccccc1 | 1.2% (inactive) | –

Row | Compound | inhibition (at 20 µM) | inhibition [1]
24 | COc1cc(/C=C2/SC(=Nc3ccc(O)cc3)NC2=O)cc(OC)c1O | -2.4% (inactive) | –
25 | COc1ccc(/C=C2\SC(=S)N(C(Cc3ccccc3)C(=O)O)C2=O)cc1 (stereo unspecified) | 38.4% (inactive) | –
26 | Cc1nn(CC(=O)N2CCCC2)c(=O)c2nn(-c3ccccc3)c(C)c12 | 0.3% (inactive) | –
27 | Cc1ccc(CNS(=O)(=O)c2ccc(F)c(F)c2)n1C | -1.8% (inactive) | –
28 | COc1cc(/C=C2/C(=O)NN(c3ccc(Cl)cc3)C2=O)cc(OC)c1O | 93.4% (active) | 53.7%
29 | Cc1ccc(S(=O)(=O)/N=C2/NC(=O)/C(=C\c3ccco3)S2)cc1 | -3.4% (inactive) | –
30 | O=C(Nc1cccc(-c2cn3ccccc3n2)c1)c1cnccn1 | -0.3% (inactive) | –
31 | CC(=O)c1sc(NS(=O)(=O)c2ccc(C)cc2)nc1-c1ccccc1 | 19.8% (inactive) | –
32 | CS(=O)(=O)C1=NN2C(=N)/C(=C\c3ccc(OCCOc4ccccc4)cc3)C(=O)N=C2S1 | 80.6% (active) | –
33 | COc1ccccc1N1C(=N)S/C(=C\c2ccc(-c3ccccc3C(=O)O)o2)C1=O | 54% (active) | –
34 | COCCN(CCOC)Cc1c(O)ccc2c1O/C(=C\c1ccco1)C2=O | 50.4% (active) | 78.9%
35 | N#Cc1c(N)sc(=S)c2c1CCCC2 | 0% (inactive) | –
36 | Cc1ccc(S(=O)(=O)N/N=C\c2cn(CC(N)=O)c3ccccc23)cc1 | 0.7% (inactive) | –
37 | Cc1cc(O)c(C=Nc2ccc(N3CCOCC3)cc2)c(C)c1Cl | 80.4% (active) | 73.9%
38 | O=C(CCN1C(=O)c2ccc([N+](=O)[O-])cc2C1=O)Nc1nccs1 | -0.3% (inactive) | –
39 | COc1ccccc1-c1nc(S(=O)(=O)c2ccc(Cl)cc2)c(N(C)C)o1 | 0.1% (inactive) | –
40 | Cc1ccc(OCC(=O)N/N=C\c2ccc(-c3cccc(C(=O)O)c3)o2)c(C)c1 | 56.8% (active) | –
41 | O=C1N=C(N2CCN(c3ccccc3)CC2)S/C1=C\c1ccco1 | 0.9% (inactive) | –
42 | COc1ccc(C(=O)NCc2nnc(SCC(=O)Nc3ccccc3F)o2)cc1 | -1.8% (inactive) | –
43 | COc1ccccc1OCCCCOc1ccccc1C(C)=O | 0.9% (inactive) | –
44 | O=C(CN1C(=O)/C(=C/c2ccco2)SC1=S)Nc1ccc(O)c(C(=O)O)c1 | 58.3% (active) | –
45 | COC(=O)c1sc2ccccc2c1NC(=O)c1ccc(S(=O)(=O)N2CC(C)CC(C)C2)cc1 (stereo unspecified) | -1.5% (inactive) | –
46 | Cc1c(C(=O)NN)sc(=S)n1C | -1.3% (inactive) | –

Row | Compound | inhibition (at 20 µM) | inhibition [1]
47 | O=c1cc2oc3cc(O)c(O)cc3c(-c3ccccc3[N+](=O)[O-])c-2cc1O | 34.3% (inactive) | –
48 | CC(C)C1/C(=N/O)CC(c2ccccc2)NC1c1ccccc1 (stereo unspecified) | 0% (inactive) | –
49 | CCOC(=O)c1sc(N/N=C/c2cc(Br)c(O)c(OC)c2)nc1C | 13.2% (inactive) | –
50 | CCOc1cc(/C=C2\SC(=Nc3ccccc3)N(c3ccccc3)C2=O)ccc1OCC(=O)O | 58.9% (active) | –
51 | CCCC(=O)n1nc(-c2ccccc2)nc1SC | 3.2% (inactive) | –
52 | COc1ccc2c(Cl)c(C(=O)NN)sc2c1 | 1.3% (inactive) | –
53 | Cc1cc(N2CCCC2)ccc1/C=C1/C(=O)N(C)C(=S)N1C | 9.5% (inactive) | –
54 | CCOc1cc([N+](=O)[O-])cc2c1C(=O)Nc1ccccc1O2 | 104% (active) | 57.4%
55 | CC1CCC2(CC1)Nc1ccccc1C(=O)N2c1ccccc1 (stereo unspecified) | -0.5% (inactive) | –
56 | COc1ccc2nc(NC(=O)Cn3cnc4c(=O)n(C)c(=O)n(C)c43)sc2c1 | 4% (inactive) | –
57 | CCOC(=O)c1cnc2c(N=Nc3ccccc3)c(N)nn2c1N | -0.1% (inactive) | –
58 | COc1ccc(/C=N\NS(=O)(=O)c2ccc(Br)cc2)cc1COc1ccccc1[N+](=O)[O-] | -1.1% (inactive) | –
59 | Oc1c(C(Nc2ccccn2)c2cccnc2)cc(Cl)c2cccnc12 (stereo unspecified) | -3.6% (inactive) | –
60 | CCN(CC)Cc1c(O)ccc2c(=O)c(-c3ccccc3)coc12 | -1.9% (inactive) | –
61 | Cc1ccc(NC(=O)Cn2cnc3sc(C(=O)NCc4ccco4)c(C)c3c2=O)cc1Cl | -1.5% (inactive) | –
62 | O=[N+]([O-])c1ccc(/C=N\NS(=O)(=O)c2ccc(F)cc2)o1 | 1.3% (inactive) | –
63 | COc1cccc(-c2noc(CCCC(=O)Nc3ccc(C(N)=O)cc3)n2)c1 | 0.5% (inactive) | –
64 | Cc1c(NC(=O)COC(=O)/C=C/c2ccc(Cl)cc2)c(=O)n(-c2ccccc2)n1C | -0.5% (inactive) | –
65 | Cc1ccc(C(C(=O)NC2CCCCC2)N(Cc2ccco2)C(=O)Cn2cnc3ccccc32)cc1 (stereo unspecified) | -1.8% (inactive) | –
66 | Cc1cc2nc3s/c(=C/c4ccc(-c5ccccc5C(=O)O)o4)c(=O)n3c2cc1C | 116% (active) | 108%
67 | CCCCC[C@H](O)/C=C/[C@H]1C=CC(=O)[C@@H]1C/C=C\CCCC(=O)O | 52.4% (active) | –
68 | O=C1OC(/C=C/c2ccc(Cl)cc2)=NC/1=C/c1ccco1 | 56.5% (active) | –
69 | C/C(CC(=O)Nc1ccc(Cl)c(C(F)(F)F)c1)=N\NC(=O)c1ccccc1O | 26.3% (inactive) | –

Row | Compound | inhibition (at 20 µM) | inhibition [1]
70 | Cc1c(C(=O)Nc2cccnc2Cl)oc2ccccc12 | -1% (inactive) | –
71 | Nc1ccc2nc(SCc3ccc([N+](=O)[O-])cc3)sc2c1 | 1.8% (inactive) | –
72 | CC1CCc2c(sc(Nc3nc4c(F)cccc4s3)c2C(N)=O)C1 (stereo unspecified) | 58.8% (active) | –
73 | O=C(OCCN1C(=O)c2cccc3c(N4CCOCC4)ccc(c23)C1=O)c1cc(Cl)cc(Cl)c1 | 88.8% (active) | –
74 | N#CC1=C(N)OC2=C(CC/C2=C\c2ccc(F)cc2)C1c1ccc(F)cc1 (stereo unspecified) | 73.8% (inactive) | 40.5%
75 | CC(C)Cc1nc(S(=O)(=O)c2ccc(Cl)cc2)c(N2CCOCC2)o1 | 1.2% (inactive) | –
76 | Cc1c(Cl)cccc1NC(=O)N1CCCC1 | 0.6% (inactive) | –
77 | O=c1c(Cl)c2oc3ccccc3nc-2c2ccccc12 | 50.8% (active) | –
78 | C=CCN=C1S/C(=C\c2ccc(N(C)C)cc2)C(=O)N1CC=C | 2.1% (inactive) | –
79 | COC1OC(COC(=O)c2ccccc2)C(OC(=O)c2ccccc2)C1OC(=O)c1ccccc1 (stereo unspecified) | -0.6% (inactive) | –
80 | O=C(Nc1cc(S(=O)(=O)N2CCOCC2)ccc1N1CCOCC1)c1cccc(S(=O)(=O)N2CCCCC2)c1 | 0.7% (inactive) | –
81 | Cc1ccc(S(=O)(=O)/N=C2/NC(=O)/C(=C/c3ccccc3)S2)cc1 | 59.7% (inactive) | 46.5%
82 | COC(=O)CCSCC(=O)Nc1ccc(S(=O)(=O)N2CCOCC2)cc1OC | 0.8% (inactive) | –
83 | CCOC(=O)c1c(/N=C/C2=C(O)CC(C)(C)CC2=O)sc(C)c1C | 1.6% (inactive) | –
84 | O=C(Nc1cccc2ncccc12)c1ccc(Cl)cc1 | -1% (inactive) | –
85 | Cc1snc(SCc2cccc(Cl)c2)c1C#N | -1.1% (inactive) | –
86 | COc1ccc(CNC(=O)Cc2cn(C)c3ccccc23)c(OC)c1 | 0% (inactive) | –
87 | COc1ccc2nc(C)cc(NCc3ccc(F)cc3)c2c1 | 65.2% (active) | 53%
88 | CCN(CC)S(=O)(=O)c1ccc2c(c1)nc(SCC(N)=O)n2-c1ccc(OC)cc1 | -1.3% (inactive) | –
89 | Cc1cccn2c(=O)c3cc(C(=O)NCCCOC(C)C)sc3nc12 | 1% (inactive) | –
90 | COc1ccc(/C=C2\SC(=Nc3ccccc3OC)NC2=O)cc1 | 7.1% (inactive) | –
